Experimental data taken from PMC5540273 (PLoS ONE, 2017).

Legend:
Conditions in all cases: concentration: 1 μM, replicates: in singlicate; n = 1
SNARK = test system: T1, SNARK
T1 construct: gene NUAK2

SNRK = test system: SNRK
SRC = test system: SRC
SRMS = test system: SRMS
SRPK1 = test system: SRPK1
SRPK2 = test system: SRPK2
SRPK3 = test system: SRPK3
STK16 = test system: STK16
STK33 = test system: STK33
STK35 = test system: STK35
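Further: KINOMEscan kinase panel screen.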

Row | Structure (SMILES) | %Inh (SNARK) [%] | %Inh (SNRK) [%] | %Inh (SRC) [%] | %Inh (SRMS) [%] | %Inh (SRPK1) [%] | %Inh (SRPK2) [%] | %Inh (SRPK3) [%] | %Inh (STK16) [%] | %Inh (STK33) [%] | %Inh (STK35) [%]
1 | C[C@@H](Oc1cc(-n2cnc3cc(-c4ccnc(NCCS(C)(=O)=O)c4)ccc32)sc1C(N)=O)c1ccccc1Cl [GSK907232] | 95.4 | 0 | 48 | 0 | 84 | 0 | 82 | 27 | 0 | 15
2 | Cl.Cl.NCC(NCc1ccc(-c2ccnc3[nH]ccc23)s1)c1ccccc1 (stereo not shown) [GSK1321565] | 93.5 | 0 | 0 | 0 | 68 | 83 | 77 | 49 | 76 | 0
3 | CC(C)c1nc(-c2cccc(NS(=O)(=O)c3c(F)cccc3F)c2F)c(-c2ccnc(Nc3ccc(N4CCOCC4)nc3)n2)s1 [GSK2008607] | 29 | 0 | 100 | 99.5 | 38 | 0 | 0 | 46 | 83 | 36
4 | Cl.Cl.NCC(NC(=O)c1cc(-c2ccccc2)c(-c2ccnc3[nH]ccc23)s1)c1ccccc1 (stereo not shown) [GSK1321561] | 50 | 0 | 69 | 0 | 53 | 0 | 0 | 3 | 100 | 0
5 | c1ccc(Oc2ccc(Nc3ccnc4cc(-c5ccc(CNCCN6CCOCC6)o5)ccc34)cc2)nc1 [GW567145] | 6 | 0 | 22 | 87 | 0 | 58 | 0 | 2 | 21 | 48
6 | Cl.NC(=O)c1cccc(Nc2nccc(Nc3ccc(Oc4c(Cl)cccc4Cl)c(Cl)c3)n2)c1 [GW659009] | 1 | 5 | 18 | 19 | 37 | 0 | 6 | 35 | 0 | 0
7 | CCn1c(-c2nonc2N)nc2c(C#CC(C)(C)O)ncc(OCCCCN)c21.O=C(O)C(F)(F)F.O=C(O)C(F)(F)F [GSK507274] | 94.7 | 19 | 0 | 0 | 0 | 42 | 18 | 0 | 0 | 0
8 | COc1cccc(C(=O)Nc2cccc(Oc3ccc4nc(NC(=O)C5CC5)cn4n3)c2)c1 | 5 | 8 | 94.1 | 20 | 40 | 29 | 0 | 0 | 10 | 0
9 | Cc1ccc(C(=O)Nc2ccc(Nc3ccnc4cc(-c5nccs5)ccc34)cc2O)cc1.Cl [GW494702] | 10 | 0 | 60 | 89 | 12 | 31 | 13 | 0 | 9 | 0
10 | COCCOCCOc1cc2ncc3c4ccc(C#N)cc4[nH]c3c2cc1OC | 83 | 17 | 14 | 0 | 50 | 24 | 27 | 11 | 24 | 18
11 | COC(=O)Nc1nc2cc(Oc3ccc(NC(=O)Nc4cc(C(F)(F)F)ccc4F)cn3)ccc2[nH]1.Cl.Cl [GW681170] | 14 | 0 | 29 | 0 | 25 | 8 | 0 | 17 | 55 | 0
12 | Cl.c1ccc(-c2ccc3c(Nc4ccc5[nH]ncc5c4)ccnc3c2)nc1 [GW440137] | 20 | 0 | 33 | 0 | 31 | 0 | 0 | 30 | 0 | 0
13 | Nc1ncnc2c1nc(-c1ccccc1)n2-c1ccccc1 [SKF-97293] | 24 | 18 | 10 | 24 | 0 | 5 | 9 | 0 | 16 | 0
14 | Cc1ccc(C)c(NC(=O)NC2CCN(c3ccnc(Nc4ccc(F)cc4)n3)C2)c1 (stereo not shown) [GSK1379720] | 0 | 0 | 0 | 0 | 24 | 49 | 0 | 0 | 0 | 0
15 | FC(F)(F)c1ccc(/C=C/c2cncnc2Nc2ccc3[nH]c(Cc4ccccc4)nc3c2)cc1 [GW709199] | 45 | 0 | 1 | 0 | 21 | 56 | 2 | 0 | 0 | 0
16 | O=C(Nc1ccccc1F)NC1CCN(c2ccnc(Nc3ccc(F)cc3)n2)CC1 [GSK1379800] | 0 | 0 | 0 | 0 | 11 | 25 | 0 | 16 | 0 | 0
